# A selection: hits, their analogues and other compounds. The true share with any hit is near 8%.
# HCMV inh = qHTS Assay for inhibitors of the human cytomegalovirus (HCMV); HFF cells, HCMV-luciferase reporter, 72 h; hits give low values; activity change, negative = inhibition, % at 57.5 µM; actives 4.5% (n = 410,000); AID 1259415, 2018; in the data active = activity change below about -60%; inconclusive = no clear call, values can overlap the other calls; inactive = above about -39%; note: % is set by controls: 0 for no effect and ±100 for the full control effect
#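 Compounds were evaluated in HFFs infected with an HCMV luciferase reporter virus (MOI 1 PFU/cell). Luciferase in lysates collected 72 h post infection served as the replication measure.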
# Lassa entry inh = qHTS for Inhibitors of binding or entry into cells for Lassa Virus | AID 540256, 2011 | Potency, µM (highest dose often 37.9 µM), inactives show at the highest dose activity change, negative = inhibition, usual class: inhibitors | Lassa virus pseudotype entry inhibition, cell reporter | actives 1.2% (n = 300,000); calls by dose curve; tested in HEK293 cells; note: potency is the fitted concentration of half-maximal effect; % is set by controls: 0 for no effect and ±100 for the full control effect; nearly all actives have a fitted effect of over 50% in size
# SARS PLpro yeast-1 = qHTS of Yeast-based Assay for SARS-CoV PLP | S. cerevisiae expressing SARS-CoV PLpro, growth rescue | Potency, µM (titrated, usually from 32.9 µM), for the others: at the highest dose activity, positive = growth rescue, actives largely listed as activators | actives 0.19% (n = 330,000); calls by dose curve; note: potency is the fitted concentration of half-maximal effect; 0% is about no effect; nearly all actives have a fitted effect of over 55% in size
# FMDV inh = High Throughput Screening for Foot and Mouth Disease Virus Antivirals; Potency, µM (titrated, usually from 57.9 µM), without a hit: at the top dose activity change, negative = inhibition, most hits filed as inhibitors; FMDV antiviral cell-based qHTS; actives 1.2% (n = 410,000); calls by dose curve; tested in HEK293T cells; note: read-out not given here; potency is the fitted concentration of half-maximal effect; % is set by controls: 0 for no effect and ±100 for the full control effect; nearly all actives have a fitted effect of over 45% in size
# Marburg entry inh = qHTS for inhibitors of binding or entry into cells for Marburg Virus | actives 1.8% (n = 300,000) | Marburg virus pseudotyped entry inhibition, cell reporter | AID 540276, 2011 | Potency, µM (top dose mostly 37.8 µM), inactives show top-dose activity change, negative = inhibition, most hits filed as inhibitors; calls by dose curve; tested in HEK293 cells; note: potency is the fitted concentration of half-maximal effect; % is set by controls: 0 for no effect and ±100 for the full control effect
# HCV inh = qHTS Assay for Inhibitors of Hepatitis C Virus (HCV) | Huh7.5.1 HCVcc-Cre infection, luciferase reporter, 44 h | Potency, µM (doses to about 41.8 µM), inactives show top-dose activity change, negative = inhibition, usual class: inhibitors | actives 3.4% (n = 340,000) | AID 651820, 2012; active = well fitted inhibition curve with a large enough effect; inconclusive = small, poorly fitted or top-dose-only effect, or another doubt; inactive = no such curve, though single readings can be large or run the other way; note: potency is the fitted concentration of half-maximal effect; % is set by controls: 0 for no effect and ±100 for the full control effect
#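 Seed cells (1,000/well) for 4 h; treat with compound and infect with HCVcc-Cre, moi about 0.5. Incubate 44 h, then detect luciferase activity.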
# SARS PLpro yeast-2 = qHTS of Yeast-based Assay for SARS-CoV PLP: Hit Validation | shares compounds with SARS PLpro yeast-1 | yeast expressing SARS-CoV PLpro, growth phenotype rescue | calls only | actives 19% (n = 1,000); call rule not given here
# * marks the source's active call; other numbers are inactive results; i = inactive; ? = inconclusive; / = no result given; + = active, no number; ! = repeats disagree; [ ] = another dose, or the depositor's remark.
SMILES,HCMV inh,Lassa entry inh,SARS PLpro yeast-1,FMDV inh,Marburg entry inh,HCV inh,SARS PLpro yeast-2
C=CCn1cnc2c(c1=O)c1nc3ccccc3nc1n2/N=C/c1cc(OC)c(OC)c(OC)c1,-14,-15%,-5%,-17%,-7%,?,/
COC1=CC2C(=O)C([C@@H]3c4ccccc4C[C@]23C)C1(O)c1cccc(OC)c1 (some centres undefined),/,/,/,/,4%[14.2 µM],/,/
CC(OC(=O)c1ccc2c(c1)OCCO2)C(=O)NC1CCCCC1C (centres undefined),-19,-5%,3%,-18%,16%[46.1 µM],-5%,/
Cc1ccc2nc(Nc3nc(CSc4nnnn4-c4ccccc4)cc(=O)[nH]3)nc(C)c2c1,-33,-2%,?,-9%,0%,?,i
CCN(CC)CCN(Cc1cc2cc3c(cc2[nH]c1=O)OCO3)C(=S)NCC(C)C,-22,/,-1%,?,/,?,/
C=C(C)CNC(=S)N/N=C(\C)c1ccc(Cl)s1,?,-15%,?,-2%,-2%,?,+
O=C(CSc1nc(O)c(C/C=C/c2ccccc2)c(=O)[nH]1)Nc1cccc(F)c1,0,-4%[46.1 µM],/,21%,5%[46.1 µM],/,/
COc1cc(NC(=O)Cn2c(C)cc3ccccc3c2=O)cc(OC)c1OC,4,?,13µM*,-17%,-28%[46.1 µM],11%,i
COc1ccc(/C=N\NC(=O)c2cc(O)c(O)c(O)c2)cc1CN1CCN(c2ccc(F)cc2)CC1,-27,1%,13µM*,-14%,-9%,?,+
Cc1ccccc1Nc1c(-c2ccccn2)nc2c(C)cccn12,-40,-19%,-7%,0%,?,-23%,/
COc1cccc(-c2ccc3ncnc(NCc4cccs4)c3c2)c1,?,/,7.1µM*!,?,/,/,i
COc1ccc(N2CCN(S(=O)(=O)c3ccc(F)c(C(=O)Nc4ccccc4Cl)c3)CC2)cc1,-27,-19%[46.1 µM],/,?,/,/,/
Cc1ccc2c(c1)c1c(c(=O)n(-c3ccccc3)c(=O)n1CC(=O)c1ccc(F)cc1)n2C,13,1%[46.1 µM],/,-5%,/,/,/
COC1=C[C@H](C(=O)NCCOC(C)=O)[C@@]2(C)Cc3ccccc3[C@@H]2CC1=O,/,/,/,/,-10%[14.2 µM],/,/
CCOC(=O)c1sc(=S)n(C)c1NC(=O)c1ccccc1Cl,16,16%,22µM*,-15%,-5%,1%,i
CC(CNC(=O)c1ccc(Cn2c(SCc3ccccc3)nc3cccnc32)cc1)c1ccccc1 (centres undefined),-9,14%[46.1 µM],/,-4%,/,/,/
O=C(Cc1cnn(-c2ccccc2)c1)c1ccc(O)c(O)c1O,52,?,?,2%,-1%,-20%,i
Cc1ccc(NC(=O)c2ccc(N(Cc3ccccc3)S(C)(=O)=O)cc2)cc1,21,?,/,5%,/,/,/
Cn1c(=O)c2c(nc(SCC(=O)Nc3ccc(F)cc3)n2Cc2ccccc2F)n(C)c1=O,2,5%[46.1 µM],/,-15%,16%[46.1 µM],/,/
CCc1ccc(NC(=O)c2ccc(OC)c([N+](=O)[O-])c2)cc1,1,-9%,?,-10%,?,?,i
COc1ccc(NC(=O)Cn2cc(C#N)c3ccccc32)cc1,-10,-3%,-1%,-8%,?,1%,/
Cc1cccc(NC(=O)C(=O)NCC(c2cccnc2)N2CCc3ccccc3C2)c1C (centres undefined),-4,7%[46.1 µM],/,?,/,/,/
COCCOc1ccc(C(F)(F)F)cc1NC(=O)c1ccccc1,13,?,-5%,8%,17%,-5%,/
COc1ccc(S[C@]2(c3nc(C)no3)CC(=O)N(C(=O)c3ccccc3)[C@@H]2c2ccc(OC)cc2)cc1,-9,/,/,/,/,/,/
CCOC(=O)C1=CCN(S(=O)(=O)c2ccccc2C)C1c1ccccc1 (centres undefined),?,/,/,-10%,/,/,/
SMILES,HCMV inh,Lassa entry inh,SARS PLpro yeast-1,FMDV inh,Marburg entry inh,HCV inh,SARS PLpro yeast-2
CCN(Cc1ccncc1)Cc1ccc2c(c1)CN(C(=O)c1ccc(C#CC(C)(C)O)o1)CCO2,/,/,/,-11%,/,/,/
COC(=O)c1ccc2c(=O)n(NC(=O)C(c3ccccc3)c3ccccc3)c(=S)[nH]c2c1,7,2%,?,-10%,16%,13%,i
Cc1ccc(S(=O)(=O)/N=C(\N)Nc2nc(C)c3ccccc3n2)cc1,-9,1%,5%,49%,?,4%,/
CC(=O)c1ccc(N(C(=O)Cn2nnc3ccccc32)C(C(=O)NCc2ccccc2)c2ccccn2)cc1 (centres undefined),7,-4%,18µM*,48%,?,5%,i
COc1ccc(C2OC(=O)c3ccccc3S2)cc1 (centres undefined),-11,4%,?,4%,?,9%,i
Cc1cccc(OCC(=O)Nc2ccc(C(=O)NCc3cccnc3)cc2)c1,/,/,-3%,/,/,/,/
CCN(NC(=O)C(O)(c1ccccc1)c1ccccc1)C(=O)c1ccccc1,-5,0%,14µM*,0%,5%,-4%,i
COC(=O)c1c(NC(=O)CSc2nc3ccccc3c(=O)n2Cc2ccco2)sc(C)c1C,-19,6%,?,-2%,4%,13%,+
COc1ccc(NC(=O)c2cc(C3CC3)nc3c2c(C)nn3-c2ccc(C)cc2)cc1OC,14,21%[46.1 µM],/,-24%,/,/,/
O=C(O)CCC(=O)Nc1ccccc1C(=O)NCCc1ccccc1,72,18%,4µM*,23%,?,23%,i
CC1=C(C(=O)N2CCc3ccccc32)C2(CCC(C)CC2)OC1=O (centres undefined),5,-20%,?,6%,-13%,-15%,i
c1cncc(-c2ccc3ncnc(NCc4ccc5c(c4)OCO5)c3c2)c1,-22,/,4%,-16%,/,/,i
COc1ccc(C)cc1NC(=O)CN(C)S(=O)(=O)c1cnc[nH]1,-15,3%,?,11%,?,-6%,i
CCNC(=S)N/N=C(\C)c1ccc(Cl)s1,?,-13%,?,-15%,-26%,?,+
COc1ccc(C(NC(C)=O)c2cc(Cl)c3cccnc3c2O)cc1 (centres undefined),-99*,/,10µM*,-18%,/,10µM*,i
CCOC(=O)C1CCCCN1C(=O)c1cnn(-c2nccc(-c3cc(C)sc3C)n2)c1C1CC1 (centres undefined),/,/,/,18%,/,/,/
N#Cc1ccc(C(=O)Nc2cc(-c3ccc(F)cc3)nn2-c2ccccc2)cc1,1,/,-3%,-19%,/,?,/
